# KDM5B inh: inhibitors of human KDM5B histone demethylase. Q9UGL1. KDM5B demethylase, FDH-coupled NADH fluorescence (FDH is formaldehyde dehydrogenase). Potency, µM (titrated, usually from 57.7 µM), actives largely listed as inhibitors. 2.6% of 220,000 active; active = well fitted inhibition curve with a large enough effect; note: 0% is about no effect; nearly all actives have a fitted effect of over 70% in size
#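 KDM5BΔAP (200 nM final) in 50 mM HEPES pH 7.5, 0.01% Tween-20 was preincubated 10 min at RT with compound over a concentration range. Substrate mix (H3K4me3 12.5 µM, α-KG 25 µM, Fe²⁺, ascorbate, NAD⁺, FDH) was added, and NADH fluorescence change over 30 min gave dose-response curves.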
# An asterisk follows results filed as active; i = inactive. Only a selection was taken, and hits are over-represented in it overall. Potency is the fitted concentration of half-maximal effect.
SMILES,KDM5B inh
CN(Cc1ccc(Cl)cc1)C(=O)C1CCN(c2ccc(C(F)(F)F)cn2)CC1,i
Cc1cc2c(-c3ccc(CO)cc3)nc(-c3c(C)noc3C)cc2[nH]1,i
CC(=O)N1CC2(CCCN(Cc3ccccn3)C2)Cc2ccccc21 (configuration not stated),i
COc1ccc(OC)c(-c2cc(-c3cccs3)nc3c(C)noc23)c1,40µM*
COCCCNC(=O)c1nc2nc(-c3ccccc3)c(Cl)cc2n1C,i
Cc1oc2c(c1C(=O)N1CCOCC1)CN(Cc1cccnc1)CC2,i
O=C(c1ccc2nccn2c1)N1CCC(C(O)CCc2ccccc2)CC1 (configuration not stated),i
O=C(O)CCn1ncc2cc(OCC3CCN(c4ncc(F)cn4)CC3)ccc21,35µM*
Cc1c(-c2ccccc2F)[nH]c2ccc(CNC(=O)CCc3cnccn3)cc12,13µM*
CCN(CC)C(=O)CCc1c(C)nn(-c2cccc(C)c2)c1Oc1ccc(F)cc1F,i
Cc1noc2c(NCCCn3ccnc3)cc(-c3cccs3)nc12,i
Cc1noc2c(NCCN3CCOCC3)cc(-c3cccc(C(F)(F)F)c3)nc12,i
Cc1ccc(/C=C(/C#N)C(=O)C(C)C)c(C)c1,i
O=C(/C=C/c1cccc([N+](=O)[O-])c1)c1ccc(-c2ccccc2)cc1,i
O=C(NCc1ccc(F)cc1)c1nc(-c2ccsc2)c2ccccn12,25µM*
Cc1cc(F)cc(CN2CCc3nc(C(=O)NCC4CC4)oc3CC2)c1,i
O=S(=O)(Nc1nc2ccccc2nc1Nc1cccc(C(F)(F)F)c1)c1cccs1,i
O=C(NC1CCOCC1)c1ccnc(-c2nnc3ccc(Nc4ccccc4)nn23)c1,i
CCCCc1cnc2c(c1SCC(N)=O)c(=O)n(C)c(=O)n2C,i
COc1ccccc1-c1ccc2ncc(Nc3ccccc3F)n2n1,i
COc1ccc(OC2CCN(C(C)=O)CC2)c(C(=O)NCCc2c(C)n[nH]c2C)c1,28µM*
COC(=O)C1(C)Cc2ccccc2C(=O)O1 (configuration not stated),i
O=C(C1CC=CC1)N1CCC([C@@H]2CNC[C@H]2CO)CC1,i
CCN(CC)CCNC(=O)c1nc(-c2cccc3[nH]ccc23)no1,i
Cc1ccc(S(=O)(=O)N2CCN(CCNC(=O)c3cccc(C(F)(F)F)c3)CC2)cc1,i
SMILES,KDM5B inh
Cc1ccc(Sc2ccc(NC(=O)c3cccc(C)c3C)cc2)c(C)c1,i
Cc1ccc(NC(=O)N2CCC(N3CC4CC(C3)[C@H]3CCCC(=O)N3C4)CC2)cc1 (some centres not stated),i
O=C(Nc1cc(=O)[nH]c2nc(C(F)(F)F)nn12)c1ccccc1Cl,i
CC(C)(CC(=O)O)CC(=O)N[C@H]1C[C@H]2C(=O)Nc3ccc(-c4ccsc4)cc3C(=O)N2C1,i
Cc1cccc(-c2noc(CSc3n[nH]c(=O)c4cc(-c5ccco5)nn34)n2)c1,i
CC(C1CC1)N(C)C(=O)/C=C/c1cccc(C#N)c1 (configuration not stated),i
O=C(O)Cn1ccc2cc(OCc3cccc(-c4ccc(F)c(Cl)c4)c3)cnc21,40µM*
CCCCN1CCN(c2nc3c(c(=O)[nH]c(=O)n3C)n2Cc2cc(C)ccc2C)CC1,i
Cc1ccc(CN(C)C(=O)Cn2nnn(-c3cccs3)c2=O)cc1,i
O=C(Cc1c[nH]c2ncc(-c3cccc(OC(F)(F)F)c3)cc12)NCc1cccnc1,28µM*
CCOc1ccc(-c2nc(CNC(=O)Nc3cccc(OC)c3)c(C)o2)cc1,i
Cn1cccc1/C=C(\C#N)c1cccc(Br)c1,i
CCc1noc(-c2cccn3c(CNC(=O)c4ccc(F)cc4)nnc23)n1,25µM*
C[S+](=O)([O-])Nc1cccc(Nc2cnc3ccc(-c4ccc(F)cc4)nn23)c1,i
COC(=O)CCOc1ccc(S(=O)(=O)Nc2ccc(F)c(F)c2)cc1,i
C=CCNC(=S)NNC(=O)Nc1ccccc1,i
COc1cccc(OCc2nc3ccccc3n2Cc2ccccc2)c1,i
CN(C)CCCNCc1ccccc1,i
O=C(NCc1ccc(F)cc1)c1ccc(-c2csc(C3CC3)n2)cc1,i
Cc1cc(C(=O)C(C)Sc2nnnn2C2CCCC2)c(C)n1Cc1ccco1 (configuration not stated),i
Cc1cccc(NC(=O)Nc2ccc(C)n(CC(=O)Nc3ccc(C)c(C)c3)c2=O)c1,i
CCn1cnnc1SCC(=O)c1[nH]c(C)c(C(=O)OC)c1C,i
CNC(=O)c1ccc(C)c(NC(=O)c2ccc3c(c2)CCCC3)c1,i
CN(C)c1ccc(-c2nnc([C@H]3CCN(CC4CC4)C3)o2)cc1,32µM*
O=C(NC1CC1)c1cc2cccnn2n1,32µM*
SMILES,KDM5B inh
COC1CCC12CCN(Cc1ccccc1C#N)CC2 (configuration not stated),i
COc1ccc(/C=C2/CCn3c2nc2cc(Cl)ccc2c3=O)cc1O,i
COc1ccc(-c2cc3nc4c(c(=O)n3[nH]2)CN(C(=O)c2ccc3[nH]ccc3c2)CC4)cc1,16µM*
Cc1ccccc1CN1CCc2nc(C(=O)Nc3ccccc3)oc2CC1,28µM*
Cc1ccc(CN2CC[C@H](c3nc4ccc(C(F)(F)F)cc4[nH]3)C2)cc1,i
CCCS(=O)(=O)c1nc(S(=O)(=O)c2ccc(Cl)cc2)c(NCC(C)C)s1,i
COCCNC(=O)c1ccc2c(c1)N(C)C(CC(=O)NC(C)(C)CO)CO2 (configuration not stated),32µM*
CN(c1ccccc1)c1cc(=O)c2ccnc(NCC3CCOCC3)c2o1,i
Cc1ccc(C(=O)N2CCN(Cc3ccc(Cl)cc3)CC2)cc1C,i
Cc1ccc(-c2cnoc2NC(=O)CSc2nc(-c3ccc(Cl)cc3)cc(=O)[nH]2)cc1,i
CC(C)Cn1c(Cn2cccn2)nc2cc(NC(=O)c3ccccc3)ccc21,i
O=C(O)c1cccc(CN2CC(COc3ccccc3)C3(C2)CN(c2ccccc2)C3)c1 (configuration not stated),i
c1ccc(-n2nnnc2SCc2nc3ccccc3[nH]2)cc1,i
CCOc1ccc(NC(=O)Cn2c(=O)c3c(ncn3CCC(C)C)n(Cc3ccccc3)c2=O)cc1,i
COc1ccc(-n2nc(C(=O)NCc3ccc(F)cc3)c3c4ccccc4n(C)c3c2=O)cc1,i
CC(C)CCNC(=O)C1CC(=O)N(c2n[nH]c3cccc(F)c23)C1 (configuration not stated),i

# From PubChem BioAssay
